# Compound activity as filed in PubChem.
# eIF4E-4G inh: blocks eIF4E binding to eIF4G; TR-FRET eIF4E-eIF4GI(517-606) binding, 2 h; inhibition, % at 21.7 µM; P63073+Q04637; 0.37% of 220,000 active; AID 782;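 note: 0% = full FRET control wells and 100% = background wells lacking eIF4GI fragment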
# Mcl1 Noxa PPI: Mcl-1/Noxa interaction inhibition | TR-FRET Mcl-1/Noxa peptide binding, 2 h | inhibition, % at 21.7 µM | 1.5% of 220,000 active | AID 1022;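 active = compounds that cut the protein-peptide binding signal by more than 50% relative to plate controls in a single-dose test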;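 note: His-tagged Mcl-1 with rhodamine Noxa BH3 peptide and terbium anti-His antibody; 0% = Mcl-1 plus Noxa peptide wells and 100% = peptide-only wells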
# Target sequence (Q07820 whole entry, looked up): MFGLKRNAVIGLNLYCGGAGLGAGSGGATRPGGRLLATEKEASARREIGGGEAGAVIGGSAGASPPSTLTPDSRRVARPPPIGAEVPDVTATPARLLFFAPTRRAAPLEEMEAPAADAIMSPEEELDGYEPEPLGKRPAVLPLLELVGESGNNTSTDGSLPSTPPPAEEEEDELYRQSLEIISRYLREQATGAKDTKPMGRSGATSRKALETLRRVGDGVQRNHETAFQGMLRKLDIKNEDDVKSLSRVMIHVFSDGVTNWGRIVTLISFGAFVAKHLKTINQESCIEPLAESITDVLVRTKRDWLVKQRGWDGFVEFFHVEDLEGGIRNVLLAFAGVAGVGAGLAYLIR
# Mcl1 Bid PPI: disrupts binding of human Mcl-1 to Bid peptide; Q07820; TR-FRET Mcl-1/Bid-Dy647 peptide binding, 1536-well; inhibition, % at 21.7 µM; 0.97% of 220,000 active;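 active = compounds that cut the binding signal by more than half at the single screening dose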;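 note: His-tagged Mcl-1 with europium anti-His antibody binding Bid BH3 peptide; 0% = Mcl-1 plus peptide wells and 100% = peptide-only wells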
# NCF1 inh: inhibitors of human p47phox binding; p47phox/p22phox peptide binding, fluorescence polarization, 2 h; 0.53% of 220,000 active; inhibition, % at 24.7 µM; P14598;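 note: 0% = p47phox with labelled peptide and 100% = labelled peptide alone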
# Mcl-1 Bim block: inhibitors of Bim-Mcl-1 interaction, human | Bead-based flow cytometry, Bim peptide-Mcl-1 binding | inhibition, % at 10 µM | 0.1% of 190,000 active; in the data active = inhibition above about 40%;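 note: 0% = no compound tracer wells and 100% = peptide blocker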
# 14-3-3 Bad inh: disrupts binding of bovine 14-3-3 zeta to phospho-Bad peptide | P63103 | 0.71% of 220,000 active | TR-FRET 14-3-3zeta/Dy647-pBad peptide displacement, 1 h | inhibition, % at 21.7 µM | AID 781;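 active = inhibition above about 70%, limit read from the data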;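 note: 0% = full 14-3-3 plus peptide FRET controls and 100% = background without 14-3-3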
# Target sequence (P63103 whole entry, looked up): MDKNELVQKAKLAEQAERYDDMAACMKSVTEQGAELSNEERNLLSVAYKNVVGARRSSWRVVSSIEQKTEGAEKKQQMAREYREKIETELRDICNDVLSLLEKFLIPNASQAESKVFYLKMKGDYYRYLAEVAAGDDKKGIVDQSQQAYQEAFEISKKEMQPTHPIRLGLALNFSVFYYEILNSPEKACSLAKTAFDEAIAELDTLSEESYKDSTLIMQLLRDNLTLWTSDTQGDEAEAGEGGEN
# * marks the source's active call; other numbers are inactive results; / = no result shown; [ ] = remark or other dose. A selection: hits, their analogues and other compounds. The true share with any hit is near 3.3%.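 Rule for the calls, unless noted: active = inhibition above about 30% (limit read from the data); inactive = the rest.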
SMILES,eIF4E-4G inh,Mcl1 Noxa PPI,Mcl1 Bid PPI,NCF1 inh,Mcl-1 Bim block,14-3-3 Bad inh
O=C(OCc1csc(-c2ccccc2)n1)c1ccc(O)cc1,8,21,-4,-18,0,-14
CC(C)(C)C1CCC(=NOC(=O)c2ccc(F)cc2)CC1 (centres undefined),-1,0,-1,-2,1,3
C#CCOCCOCCOCCNc1nc(N2CCN(C(=O)[C@H]([C@@H](C)CC)n3cc(CCCN=C(N)N)nn3)CC2)nc(N2CCN(C(=O)[C@H](C)n3cc(CCCN=C(N)N)nn3)CC2)n1,4,36,45,10,-4,75*
CCS(=O)(=O)N1CCCC(C(=O)NC2CCCC2)C1 (centres undefined),-3,3,-13,2,-1,89*
CCC(C)(C)n1nnnc1C(c1ccc(O)cc1)N1CCc2ccccc2C1 (centres undefined),2,59*,-11,3,-2,-1
O=[N+]([O-])c1cccc(/C=C/c2nc(C=Nc3ccc4ccccc4c3)c(O)o2)c1,-1,81*,66*,19,2,61
COc1ccc(OC)c(NC(=O)COC(=O)c2cc3c(s2)CCC3)c1,37*,72*,-68,-9,95*,43
COc1cc(/C=N/NC(=O)C(Cc2c[nH]c3ccccc23)NC(=O)OCC(C)C)cc([N+](=O)[O-])c1OCc1ccccc1 (centres undefined),5,-4,-17,2,2,-11
CNC(=O)COC(=O)c1cc(-c2ccco2)nc2ccccc12,38*,76*,1,-2,/,61
COc1ccc2nc(NC3=NCCC3)sc2c1,8,-15,-7,-16,-3,-6
S=C(NNc1ccnc2cc(Cl)ccc12)Nc1ccc(Cl)cc1Cl,8,85*,62*,-19,/,92*
Cc1cc(-c2nnc(CCC(=O)N(CC3CCC3)CC3CCCO3)o2)no1 (centres undefined),1,-17,-14,1,0,3
Cc1cc2cc3c(=O)[nH]c(=O)[nH]c3nc2cc1C,3,3,0,151*,/,-14
COc1ccc(Cl)cc1NC(=O)C(OC)c1ccccc1 (centres undefined),2,29,27,3,-2,87*
Cn1c(SCC(=O)NNC(=O)Nc2ccccc2)nnc1-c1ccccc1,-5,5,-6,-3,/,-1
COc1ccc(N2C(=O)C3CCCN3C2c2cc(OC)c(OC)c(OC)c2)cc1 (centres undefined),-11,-28,-25,35*,-1,12
Cc1cc2c(nc1C)CCCN2C[C@@H](C)O/N=C1/[C@H]2CCn3c(=O)n(-c4ccccc4)c(=O)n3[C@H]2[C@H](O)[C@@H]2O[C@H]12,4,9,-26,-10,0,7
O=C(CC(C(=O)O)c1c[nH]c2ccccc12)c1ccccc1 (centres undefined),5,22,82*,1,-2,2
COc1ccc(-c2ccc(C(c3c(C)[nH][nH]c3=O)c3c(C)[nH][nH]c3=O)o2)c([N+](=O)[O-])c1,2,25,-77,42*,-1,-12
CCN(CC)c1ccc(NC(=O)CCNC(=O)c2ccco2)cc1,7,79*,-74,-4,-1,-20
Cc1cc(C)n(CC(=O)N/N=C/c2ccc3c(c2)OCO3)n1,-5,8,-11,-3,0,-15
CC1(C)CC2CC(C)(CN2Cc2c(O)ccc3ccccc23)C1 (centres undefined),5,15,-41,-5,3,-24
Cc1nn(Cc2cccc(C(=O)Nc3ccn(Cc4c(F)c(F)cc(F)c4F)n3)c2)c(C)c1[N+](=O)[O-],-20,-40,-26,-14,0,25
c1ccc2c(N3CCOCC3)nc(N3CCOCC3)nc2c1,9,51*,66*,-15,2,61
COc1cc(OC)c(C2C(C#N)=C(C)NC(C)=C2C#N)c(C(=O)O)c1,-5,9,-9,-7,/,-3
SMILES,eIF4E-4G inh,Mcl1 Noxa PPI,Mcl1 Bid PPI,NCF1 inh,Mcl-1 Bim block,14-3-3 Bad inh
Cc1ccccc1-n1sc2cc(F)ccc2c1=O,52*,16,-91,102*,-4,-29
Cc1nnc2n1NC(c1ccc(Cl)cc1)C(C(=O)N(C)C1CCCCC1)S2 (centres undefined),-1,7,0,8,4,127*[fluorescence artefact?]
Cc1cccc(C)c1NC(=O)CNCC(=O)N(C)C,-3,4,-3,-5,0,-18
O=C(N=Nc1c(O)[nH]c2ccc([N+](=O)[O-])cc12)c1ccccc1Cl,-2,37,-7,-3,/,33
CC(=O)Nc1ccc(S(=O)(=O)NCC(C)NS(=O)(=O)c2ccc(NC(C)=O)cc2)cc1 (centres undefined),1,13,-11,-4,0,1
CCOC(=O)c1csc(NC(=O)CSc2nnnn2-c2ccc(OC)cc2)n1,3,-1,-28,-2,-3,-10
CC1CCCN(C(=O)CSc2nnc(-c3ccc(S(=O)(=O)N4CCOCC4)cc3)n2C)C1 (centres undefined),-6,1,-2,1,0,85*[fluorescence artefact?]
Clc1ccc(Sc2oc(/C=N/n3cnnc3)cc2Br)cc1,-3,27,25,-14,-1,29
Cc1ccc(-n2cccc2/C=C2/C(=N)N3C(=NC2=O)SN=C3S(C)(=O)=O)cc1,24,98*,-17,-71,-1,10
O=C(/C=C/c1ccccc1)Nc1nnc(-c2ccco2)o1,1,-2,4,9,-3,0
COc1ccc(-c2ccc(/C=N/NC(=O)c3cccnc3)o2)c([N+](=O)[O-])c1,12,74*,38,-19,1,79*[fluorescence artefact?]
O=C(COc1ccc(/C=N/NC(=O)c2cc3ccccc3o2)cc1Br)Nc1ccccc1,-18,2,82*,38*,0,86*[fluorescence artefact?]
O=C(/C=C/c1cc[n+](CC(=O)c2ccc3cccc4c3c2CC4)cc1)c1ccc2cccc3c2c1CC3,-12,55*,99*,29,/,94*
Cc1ccn2c(-c3n[nH]c(=S)n3C)c(C)nc2c1,22,54*,-52,13,-4,3
N#C/C(=C(/O)COC(=O)CCc1ccc(S(=O)(=O)N2CCOCC2)cc1)c1nc2ccccc2[nH]1,-20,62*,-24,-48,3,-7
O=C(O[C@@H]1Cc2c(O)cc(O)cc2O[C@@H]1c1cc(O)c(O)c(O)c1)c1cc(O)c(O)c(O)c1,9,95*,1,-27,0,69
Cc1ccc(/C=C/C(=O)N2CCc3ccccc32)o1,23,61*,-89,-38,-5,1
Cc1ccccc1Nc1nc(-c2cccnc2)nc2ccccc12,2,11,-6,-52,0,2
Nc1nnc(SCC(=O)NN2C(=O)NC3(CCCCC3)C2=O)s1,-1,28,-8,-2,0,16
C=CCn1c(=NC(=O)c2ccc(S(=O)(=O)N3CCCc4ccccc43)cc2)sc2cc(S(N)(=O)=O)ccc21,7,54*,-1,-24,-4,-2
O=C(CCN1C(=O)COc2ccccc21)NCCN1CCOCC1,3,25,-5,2,1,-8
O=C(O)c1ccc(Cl)c(N2C(=O)Nc3ccccc3N2O)c1,-1,25,19,9,1,-5
Brc1c(NC2=NCCN2)ccc2nccnc12,3,59*,2,-2,0,0
